Assay outcomes: PubChem, National Center for Advancing Translational Sciences (NCATS)
HP1b chromo inh = HTS for Inhibitors of HP1-beta Chromodomain Interactions with Methylated Histone Tails; Chromobox protein homolog 1 (Homo sapiens), P83916; AlphaScreen HP1-beta / biotin-H3K9me3 peptide binding; Potency, µM (highest dose often 114 µM), usual class: inhibitors; hit rate 0.56% among 390,000; AID 540317, 2011; note: nearly all actives have a fitted effect of over 70% in size
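HP1-beta protein (50 nM final) preincubated 30 min at room temperature with biotinylated H3(1-18)K9me3 peptide (50 nM) in PBS pH 7.4, 0.01% Tween-20, then compound added for 30 min. AlphaScreen streptavidin donor/nickel chelate acceptor beads (10 ug/mL final), 30 min dark, luminescence read.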
PLK1 PBD inh = qHTS for Inhibitors of PLK1-PDB (polo-like kinase 1 - polo-box domain): Primary Screen; hit rate 2.8% among 360,000; Potency, µM, usual class: inhibitors; AID 720504, 2013; Plk1 PBD binding of FITC phosphopeptide, fluorescence polarization; note: series mostly up to about 57 µM; nearly all actives have a fitted effect of over 65% in size
JMJD2A Tudor = qHTS Assay for Inhibitors of JMJD2A-Tudor Domain; Potency, µM (top dose mostly 114 µM), most hits filed as inhibitors; AlphaScreen JMJD2A-Tudor / H3K4me3 peptide binding; Lysine-specific demethylase 4A (Homo sapiens), O75164; hit rate 4.4% among 390,000; note: nearly all actives have a fitted effect of over 50% in size
PI5P4Ka inh = qHTS for Inhibitors of phosphatidylinositol 5-phosphate 4-kinase (PI5P4K) | hit rate 1.2% among 330,000 | PI5P4Kalpha enzyme, ADP-Glo luminescence, 60 min; stronger effect = lower value | AID 652105, 2013 | max response, %; active = max response of -50% or lower; inconclusive = between -30% and -50%; inactive = -30% or higher; note: value at the top dose of about 77 µM
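Compounds were pin-transferred onto PI5P4Kalpha and substrate in HEPES pH 7.4 buffer with EGTA, CHAPS and 5% DMSO. ATP (5 microM final) started the reaction, which ran 60 minutes at room temperature before ADP-Glo detection.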
BAZ2B inh = qHTS Assay for Inhibitors of BAZ2B. Bromodomain adjacent to zinc finger domain protein 2B (Homo sapiens), Q9UIF8. AlphaScreen BAZ2B-H3K14Ac peptide displacement. Potency, µM (doses to about 114 µM), usual class: inhibitors. hit rate 4.4% among 360,000. AID 504333, 2011; note: nearly all actives have a fitted effect of over 60% in size
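BAZ2B 50 nM plus b-H3(5-23)K14Ac 50 nM, PBS pH 7.4/0.01% Tween-20, 30 min RT; compound added (max 110 uM), 30 min RT; streptavidin donor/Ni-chelate acceptor beads 10 ug/mL final, 20 min dark; AlphaScreen read.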
GCN5L2 inh = qHTS Assay for Inhibitors of GCN5L2; Histone acetyltransferase KAT2A (Homo sapiens), Q92830; GCN5L2 HAT assay, ThioGlo1 CoA-SH fluorescence; Potency, µM (highest dose often 58.9 µM), usual class: inhibitors; hit rate 0.21% among 390,000; AID 504327, 2011
Target sequence (Q92830 whole entry, looked up): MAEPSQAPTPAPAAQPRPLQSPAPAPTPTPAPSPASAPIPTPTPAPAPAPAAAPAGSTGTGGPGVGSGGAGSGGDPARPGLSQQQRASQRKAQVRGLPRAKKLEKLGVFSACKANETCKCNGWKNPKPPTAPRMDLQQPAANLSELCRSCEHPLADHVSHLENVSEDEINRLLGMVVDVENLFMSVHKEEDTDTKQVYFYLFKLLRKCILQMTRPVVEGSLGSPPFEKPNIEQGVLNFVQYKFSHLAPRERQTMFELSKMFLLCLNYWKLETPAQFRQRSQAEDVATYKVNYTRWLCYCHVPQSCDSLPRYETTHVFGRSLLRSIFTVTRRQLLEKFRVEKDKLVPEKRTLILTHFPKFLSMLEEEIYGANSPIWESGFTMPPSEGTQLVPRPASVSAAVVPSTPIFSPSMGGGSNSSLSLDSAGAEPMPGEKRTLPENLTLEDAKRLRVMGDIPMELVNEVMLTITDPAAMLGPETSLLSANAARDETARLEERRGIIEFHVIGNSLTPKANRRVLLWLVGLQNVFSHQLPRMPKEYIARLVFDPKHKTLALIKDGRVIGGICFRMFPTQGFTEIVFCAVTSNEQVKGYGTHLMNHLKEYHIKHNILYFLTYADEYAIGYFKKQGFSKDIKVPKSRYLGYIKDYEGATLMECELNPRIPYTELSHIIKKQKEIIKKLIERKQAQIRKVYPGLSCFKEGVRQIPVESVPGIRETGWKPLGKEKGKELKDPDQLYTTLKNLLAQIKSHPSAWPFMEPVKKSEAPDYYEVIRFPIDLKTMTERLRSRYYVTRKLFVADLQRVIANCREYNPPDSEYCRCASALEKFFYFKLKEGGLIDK
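Compounds, pin-transferred from DMSO stocks, meet 20nM GCN5L2 for 15 min before the reaction begins with H3(1-25) peptide (75uM) and acetyl-CoA (70uM). Thiol-reactive ThioGlo1 reports CoA release over 20 min at room temperature.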
Numbers stand for hits; - = inactive; ? = inconclusive; . = no result shown. Rows were chosen to be rich in hits. Some 7% of all compounds tested hit in one or more screens of this group. Unless noted, calls come from the whole dose curve; as a rule, active = well fitted curve in the direction sought with a large enough effect; inconclusive = small, poorly fitted or top-dose-only effect, or another doubt; inactive = no such curve, though single readings can be large; an effect the other way counts as inactive or inconclusive.

SMILES	HP1b chromo inh	PLK1 PBD inh	JMJD2A Tudor	PI5P4Ka inh	BAZ2B inh	GCN5L2 inh
CCn1c(SC(C)C)nnc1C1CCN(S(=O)(=O)c2ccc(OC)cc2)CC1	-	-	45µM	-	-	-
CCOC(=O)C1=C(C)N(c2ccccc2)C(=O)/C1=C\c1ccco1	-	-	?	-	-	-
COc1ccccc1/C=C1/C(=O)N(c2ccccc2)N=C1C	-	2.67µM	?	-	?	-
COc1cc(CNc2ccc3[nH]c(=O)[nH]c3c2)ccc1OCc1ccc(F)cc1Cl	-	-	-	-	-	-
COc1cccc(C(=O)/C=C/Nc2cc(C)ccc2O)c1	-	-	56µM	.	?	-
Cc1ccc(C(=O)c2ccc(C)cc2)cc1	-	-	-	-	-	-
C[N+](C)(C)CCOc1ccc([N+](=O)[O-])cc1	-	-	-	-	-	-
CCOC(=O)C1=C(C)N(CCO)C(=O)NC1c1ccccc1 (stereo unspecified)	-	-	-	.	-	-
O=C1CN(c2ccccc2)C(=S)N1C(=O)c1ccc(Br)cc1	-	24µM	-	-	-	-
CC(C)(C)[C@@H]1C=C(C(=O)Nc2ccccc2)O[C@H](OCc2ccc(CO)cc2)C1	-	-	-	-	-	-
Cc1nn(-c2cccc(Cl)c2)c2c1C(c1cccnc1)C(C#N)=C(N)O2 (stereo unspecified)	-	?	?	.	50.1µM	-
Nc1ccc2nc(-c3cccnc3)[nH]c2c1	-	-	-	-	-	-
CC1CCN(S(=O)(=O)c2ccc3c(c2)N(C)C(=O)CC(=O)N3C)CC1	-	13µM	-	-	-	-
COCCN1C(=O)/C(=C/c2ccc(OCc3ccc(C(=O)O)cc3)c(OC)c2)SC1=Nc1ccccc1	-	?	?	-	56.2µM	?
C#CCOCCOCCOCCNc1nc(N2CCOCC2)nc(N2CCN(C(=O)[C@H](CCC(=O)O)n3cc(C(N)[C@H](C)CC)nn3)CC2)n1 (stereo partly specified)	-	-	39.8µM	-	-	-
COc1cccc(NC(=O)c2sc3ncn(CC(=O)N4CCN(c5ccccn5)CC4)c(=O)c3c2C)c1	-	13.4µM	?	-	-	-
COc1ccc(CC(N)c2csc(NC(=O)c3cc(C(C)(C)C)nn3Cc3ccccc3)n2)cc1 (stereo unspecified)	.	-	.	-	.	.
CCn1cc(C(=O)O)c(=O)c2cc(F)c(N3CCN(C(=O)Nc4ccccc4)CC3)cc21	-	-	22µM	.	-	-
COC(=O)c1sc(-c2ccccc2)cc1NC(C)=O	-	-	-	-	-	-
Cc1cc(C)c(NC(=O)COC(=O)CSc2ccc(Br)cc2C)c(C)c1	-	-	-	-	-	-
O=C(N/N=C1/CC2C=CCC12)c1cccs1 (stereo unspecified)	-	-	-	-	-	-
O=C(NNc1nc2c(F)cccc2s1)c1cc(=O)c2ccccc2o1	-	-	-	-51	-	-
Cc1cc(C)n(C(C)CC(=O)NCc2ccccc2C)n1 (stereo unspecified)	-	.	-	.	-	-
C/[N+]([O-])=C\CC(=O)c1ccc(-c2ccccc2)cc1	-	21µM	32µM	-	-	-
O=C(Cn1ncn2c(cc3sccc32)c1=O)NCCc1ccccc1	-	.	-	.	-	-
COc1cccc(/C=C2\SC(=S)N(CCCC(=O)Nc3cccc(C(=O)O)c3)C2=O)c1	.	-	.	-	.	.
O/C=c1\ccc2cccc3nc(C(F)(F)F)nc1c23	-	?	89.1µM	?	?	-
COC(=O)[C@@H]1[C@@H](C#N)C2(c3ccccc3-c3ccccc32)N(c2ccc(Cl)cc2)N1C#N	?	?	18µM	-	?	-
Cc1ccc2c(CC(=O)Nc3ccc(S(=O)(=O)N4CCC(C)CC4)cc3)coc2c1	-	.	-	.	?	-
CCOC(=O)/C(C)=C1\NC(C)(C)Cc2ccccc21	25µM	-	22µM	-66	18µM	?
